# Results published in the supplement of paper PMC8728848.
# The entries come from a sample that favours the strongest signals as a whole.
# Key:
# Experiment in all cases: glycan array binding signal (z-score within array); higher = stronger binding
# Details in all cases: glycan notation: IUPAC condensed, linker removed
# [1] = biological target: Fuc(a1-2)Gal(b1-3)GalNAc(b1-3)Gal
# In short: (§1)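 Glycan array data were curated from 3228 arrays in the Consortium for Functional Glycomics database and kept only where the protein sequence was available. Glycan names were converted to IUPAC-condensed notation, and columns mapping to the same glycan were averaged. The binding signal is a within-array Z-score, averaged across arrays of the same protein sequence at different concentrations or buffers and across linkers. Negative Z-scores can be read as non-binding.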
# [2] = biological target: Fuc(a1-2)Gal(b1-3)GlcNAc(b1-3)[Gal(b1-4)GlcNAc(b1-6)]Gal(b1-4)Glc
# In short: as §1
# [3] = biological target: Fuc(a1-2)Gal(b1-3)GlcNAc6S
# In short: as §1
# [4] = biological target: Fuc(a1-2)Gal(b1-4)GlcNAc(b1-2)[Fuc(a1-2)Gal(b1-4)GlcNAc(b1-4)]Man(a1-3)[Fuc(a1-2)Gal(b1-4)GlcNAc(b1-2)Man(a1-6)]Man(b1-4)GlcNAc(b1-4)GlcNAc
# In short: as §1
# [5] = biological target: Fuc(a1-2)Gal6S(b1-3)GlcNAc
# In short: as §1
# [6] = biological target: Fuc(a1-2)[Gal(a1-3)]Gal(b1-3)GlcNAc
# In short: as §1
# [7] = biological target: Fuc(a1-2)[GalNAc(a1-3)]Gal(b1-4)GlcNAc(b1-3)Gal(b1-4)GlcNAc
# In short: as §1
# [8] = biological target: Fuc(a1-3)[Gal(b1-4)]GlcNAc(b1-2)Man(a1-3)[Fuc(a1-3)[Gal(b1-4)]GlcNAc(b1-2)Man(a1-6)]Man(b1-4)GlcNAc(b1-4)GlcNAc
# In short: as §1
# [9] = biological target: Fuc(a1-3)[GalNAc(b1-4)]GlcNAc
# In short: as §1
# Fuc(a1-4)GlcNAc = biological target: Fuc(a1-4)GlcNAc
# In short: as §1
# Gal(a1-3)Gal = biological target: Gal(a1-3)Gal
# In short: as §1
# [10] = biological target: Gal(a1-3)Gal(b1-3)GlcNAc(b1-3)GalNAc
# In short: as §1
# [11] = biological target: Gal(a1-3)Gal(b1-4)[Fuc(a1-3)]GlcNAc
# In short: as §1
# Gal(a1-4)Gal(b1-4)GlcNAc = biological target: Gal(a1-4)Gal(b1-4)GlcNAc
# In short: as §1
# Gal(b1-3)GalNAc(b1-3)Gal = biological target: Gal(b1-3)GalNAc(b1-3)Gal
# In short: as §1
# [12] = biological target: Gal(b1-3)GalNAc(b1-4)Gal(b1-4)Glc
# In short: as §1
# [13] = biological target: Gal(b1-3)GalNAc(b1-4)[Neu5Ac(a2-3)]Gal(b1-4)Glc
# In short: as §1
# [14] = biological target: Gal(b1-3)GlcNAc(a1-6)Gal(b1-4)GlcNAc
# In short: as §1
# [15] = biological target: Gal(b1-3)GlcNAc(b1-2)Man(a1-3)[Gal(b1-3)GlcNAc(b1-2)Man(a1-6)]Man(b1-4)GlcNAc(b1-4)GlcNAc
# In short: as §1
# [16] = biological target: Gal(b1-3)GlcNAc(b1-2)Man(a1-3)[Gal(b1-3)GlcNAc(b1-2)Man(a1-6)]Man(b1-4)GlcNAc(b1-4)[Fuc(a1-6)]GlcNAc
# In short: as §1
# [17] = biological target: Gal(b1-3)GlcNAc(b1-6)[Gal(b1-3)]GalNAc
# In short: as §1
# [18] = biological target: Gal(b1-3)[Neu5Ac(b2-6)]GalNAc
# In short: as §1
# Gal(b1-4)GlcNAc = biological target: Gal(b1-4)GlcNAc
# In short: as §1
# [19] = biological target: Gal(b1-4)GlcNAc(b1-2)Man(a1-3)[Man(a1-6)]Man(b1-4)GlcNAc(b1-4)GlcNAc
# In short: as §1
# [20] = biological target: Gal(b1-4)GlcNAc(b1-2)[Gal(b1-4)GlcNAc(b1-4)]Man(a1-3)[GlcNAc(b1-4)][Gal(b1-4)GlcNAc(b1-2)[Gal(b1-4)GlcNAc(b1-6)]Man(a1-6)]Man(b1-4)GlcNAc(b1-4)GlcNAc
# In short: as §1
# [21] = biological target: Gal(b1-4)GlcNAc(b1-3)Gal(b1-4)GlcNAc(b1-3)Gal(b1-4)GlcNAc(b1-3)Gal(b1-4)GlcNAc(b1-3)Gal(b1-4)GlcNAc(b1-2)Man(a1-3)[Gal(b1-4)GlcNAc(b1-3)Gal(b1-4)GlcNAc(b1-3)Gal(b1-4)GlcNAc(b1-3)Gal(b1-4)GlcNAc(b1-3)Gal(b1-4)GlcNAc(b1-2)Man(a1-6)]Man(b1-4)GlcNAc(b1-4)[Fuc(a1-6)]GlcNAc
# In short: as §1
# [22] = biological target: Gal3S(b1-4)[Fuc(a1-3)]GlcNAc
# In short: as §1
# GalNAc(a1-3)GalNAc = biological target: GalNAc(a1-3)GalNAc
# In short: as §1
# [23] = biological target: GalNAc(a1-3)GalNAc(b1-3)Gal(a1-4)Gal(b1-4)GlcNAc
# In short: as §1
# GlcA(b1-3)Gal = biological target: GlcA(b1-3)Gal
# In short: as §1
binder,measurement,setting,value
"UDA (Urtica dioica), P11218 (protein) MMMRFLSAVVIMSSAMAVGLVSAQRCGSQGGGGTCPALWCCSIWGWCGDSEPYCGRTCENKCWSGERSDHRCGAAVGNPPCGQDRCCSVHGWCGGGNDYCSGSKCQYRCSSSVRGPRVALSGNSTANSIGNVVVTEPLFDQMFSHRKDCPSQGFYSYHSFLVAAESFPAFGTIGDVATRKREVAAFLAHISQATSGERSDVENPHAWGLCHINTTTVTENDFCTSSDWPCAAGKKYSPRGPIQLTHNFNYGLAGQAIGEDLIQNPDLVEKDPIISFKTALWFWMSQHDNKPSCHDIVLNANSAANRIPNKGVIGNIISRAFGHDDFAVRSSSIGFYKRYCDMLGVSYGHDLKYWFDNTPSSEFQRIQMRVAA",glycan array binding signal (z-score),[1],-0.215
same,glycan array binding signal (z-score),[2],-0.109
same,glycan array binding signal (z-score),[3],-0.182
same,glycan array binding signal (z-score),[4],-0.161
same,glycan array binding signal (z-score),[5],-0.184
same,glycan array binding signal (z-score),[6],-0.167
same,glycan array binding signal (z-score),[7],-0.054
same,glycan array binding signal (z-score),[8],-0.165
same,glycan array binding signal (z-score),[9],-0.172
same,glycan array binding signal (z-score),Fuc(a1-4)GlcNAc,-0.178
same,glycan array binding signal (z-score),Gal(a1-3)Gal,-0.189
same,glycan array binding signal (z-score),[10],-0.177
same,glycan array binding signal (z-score),[11],-0.183
same,glycan array binding signal (z-score),Gal(a1-4)Gal(b1-4)GlcNAc,-0.101
same,glycan array binding signal (z-score),Gal(b1-3)GalNAc(b1-3)Gal,-0.178
same,glycan array binding signal (z-score),[12],-0.186
same,glycan array binding signal (z-score),[13],-0.189
same,glycan array binding signal (z-score),[14],-0.166
same,glycan array binding signal (z-score),[15],0.04
same,glycan array binding signal (z-score),[16],-0.156
same,glycan array binding signal (z-score),[17],-0.177
same,glycan array binding signal (z-score),[18],-0.187
same,glycan array binding signal (z-score),Gal(b1-4)GlcNAc,0.006
same,glycan array binding signal (z-score),[19],4.63
same,glycan array binding signal (z-score),[20],-0.17
same,glycan array binding signal (z-score),[21],1.52
same,glycan array binding signal (z-score),[22],-0.184
same,glycan array binding signal (z-score),GalNAc(a1-3)GalNAc,-0.191
same,glycan array binding signal (z-score),[23],-0.177
same,glycan array binding signal (z-score),GlcA(b1-3)Gal,-0.173
